SMILES strings stand for the structures. Counter-ions that a name gives are not always drawn. ± gives the standard deviation of the averaged measurements.

The first assay has as its system HCT116. Briefly: cell viability (CellTiter-Glo) relative to plate median (fraction of plate median); higher = more viable cells. As to conditions: 10 µM; treatment time 24 h; reporter: TCF4/Wnt. In short, it runs like this:
(§1)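 Reporter and viability luminescence were measured in colorectal cancer cells stably carrying lentiviral TCF/Wnt firefly luciferase reporters. The cells were exposed to kinase inhibitor library compounds at a final 10 µM for 24 h, starting 24 h after seeding in 384-well plates. Each well was normalised to the plate median (webcellHTS2, additive, no log transformation), and two independent replicates were averaged.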
A general note: In ATP-based viability assays light output follows the ATP content of the culture.
As for `O=C(NOC[C@H](O)CO)c1ccc(F)c(F)c1Nc1ccc(I)cc1F`, the cell viability was determined as 0.907 ± 0.058.

Turning to `Cc1cnc(Nc2ccc(N3CCN(C)CC3)cc2)nc1Nc1cccc(S(=O)(=O)NC(C)(C)C)c1`, the cell viability worked out at 0.514 ± 0.17.

`N#CCNC(=O)c1ccc(-c2ccnc(Nc3ccc(N4CCOCC4)cc3)n2)cc1` returned a cell viability of 1.25 ± 0.078.

In turn, `COc1ccc2c(OCc3nnc4ccc(-c5ccccc5)nn34)ccnc2c1` registered a cell viability of 1.11 ± 0.05.

`Oc1cc(O)cc(/C=C/c2ccc(O)c(O)c2)c1` [Piceatannol] came in with a cell viability of 1.19 ± 0.14.

`CN1CC[C@H](c2c(O)cc(O)c3c(=O)cc(-c4ccccc4Cl)oc23)[C@H](O)C1` [Flavopiridol hydrochloride] registered a cell viability of 0.865 ± 0.29.

For `CO[C@H]1C[C@@H]2CC[C@@H](C)[C@@](O)(O2)C(=O)C(=O)N2CCCC[C@H]2C(=O)O[C@H]([C@H](C)C[C@@H]2CC[C@@H](O)[C@H](OC)C2)CC(=O)[C@H](C)/C=C(\C)[C@@H](O)[C@@H](OC)C(=O)[C@H](C)C[C@H](C)/C=C/C=C/C=C/1C` [Rapamycin (Sirolimus)], the cell viability was found to be 0.95 ± 0.017.

As to `CC(=O)Nc1nc(C)c(-c2ccc(Cl)c(S(=O)(=O)NCCO)c2)s1`, the cell viability amounted to 0.974 ± 0.051.

As to `O=C1NC(=O)[C@@H](c2cn3c4c(cccc24)CCC3)[C@@H]1c1c[nH]c2ccccc12` [ARQ 197 (Tivantinib)], the cell viability was 0.593 ± 0.15.

Take `CCC(=O)N1CCN(c2ccc(-n3c(=O)ccc4cnc5ccc(-c6cnc7ccccc7c6)cc5c43)cc2C(F)(F)F)CC1` [Torin 1]: the cell viability turned out to be 0.827 ± 0.045.

`O=C1NC(=O)/C(=C\c2ccc3nccnc3c2)S1` gave a cell viability of 1.04 ± 0.042.

For the molecule `O=C1NC(=O)C(c2ccccc2[N+](=O)[O-])=C1Nc1ccc(O)c(Cl)c1`, the cell viability turned out to be 1.06 ± 0.05.

In turn, `CCn1c(-c2nonc2N)nc2c(C#CC(C)(C)O)ncc(OC[C@H]3CCCNC3)c21` yielded a cell viability of 0.805 ± 0.0057.

Take `O=C1NCCc2[nH]c(-c3ccncc3)cc21`: the cell viability is 0.665 ± 0.14.

Regarding `Cc1ccc(NC(=O)c2ccc(CN3CCN(C)CC3)cc2)cc1Nc1nccc(-c2cccnc2)n1` [Imatinib Mesylate], the cell viability is 0.91 ± 0.024.

As for `Cc1[nH]c(/C=C2\C(=O)Nc3ccccc32)c(C)c1CCC(=O)O`, the cell viability was found to be 1.08 ± 0.13.

`CC(=O)Nc1cccc(-n2c(=O)n(C3CC3)c(=O)c3c(Nc4ccc(I)cc4F)n(C)c(=O)c(C)c32)c1` had a cell viability of 0.9995 ± 0.00071.

For the molecule `COc1cc2c(Oc3ccc(NC(=O)C4(C(=O)Nc5ccc(F)cc5)CC4)cc3F)ccnc2cc1OCCCN1CCOCC1`, the cell viability was found to be 0.845 ± 0.12.

In turn, `O=C(NC1CCNCC1)c1n[nH]cc1NC(=O)c1c(Cl)cccc1Cl` yielded a cell viability of 0.793 ± 0.16.

For `C#Cc1cccc(Nc2ncnc3cc(OCCOC)c(OCCO)cc23)c1` [OSI-420 (Desmethyl Erlotinib)], the cell viability turned out to be 1.075 ± 0.0071.

Molecule `CN(C)CCOc1ccc(-c2nc(-c3ccncc3)c(-c3ccc4c(c3)CC/C4=N\O)[nH]2)cc1` displayed a cell viability of 1.2 ± 0.11.

Take `NC(=O)Nc1sc(-c2ccc(F)cc2)cc1C(N)=O`: the cell viability was 1.1 ± 0.085.

In the case of `COc1cc2c(Oc3ccc4[nH]c(C)cc4c3F)ncnc2cc1OCCCN1CCCC1` [Cediranib (AZD2171)], the cell viability amounted to 0.658 ± 0.02.

With `C=CC(=O)Nc1cccc(Sc2nc(Nc3ccc(N4CCN(C)CC4)cc3)ncc2Cl)c1`, the cell viability came out at 1.02.

`COc1cc(Nc2ncc(F)c(Nc3ccc4c(n3)NC(=O)C(C)(C)O4)n2)cc(OC)c1OC` [R406(free base)] registered a cell viability of 1.2 ± 0.05.

In the case of `O=C(Nc1cc(C(F)(F)F)cc(C(F)(F)F)c1)c1cc(Cl)ccc1O`, the cell viability was determined as 0.303 ± 0.12.

For the molecule `Cc1cc(C(=O)NOCCO)c(Nc2ccc(I)cc2F)n(C)c1=O`, the cell viability came to 0.889 ± 0.075.

`O=C(NC[C@H](O)CO)c1ccncc1Nc1ccc(I)cc1F` showed a cell viability of 0.817 ± 0.036.

With `CNC(=O)c1ccccc1Nc1nc(Nc2ccc(N3CCOCC3)cc2OC)ncc1Cl`, the cell viability came out at 0.895 ± 0.049.

`CC(C)(C)c1cnc(CSc2cnc(NC(=O)C3CCNCC3)s2)o1` returned a cell viability of 0.786 ± 0.17.

For `COc1ccc(S(=O)(=O)N(C(C)=O)c2ccccc2/C=C/c2cc[n+]([O-])cc2)cc1`, the cell viability stood at 0.619 ± 0.28.

`Cn1cc(C2=C(c3ccc(Cl)cc3Cl)C(=O)NC2=O)c2ccccc21`: the cell viability came to 1.01 ± 0.088.

`Cn1cnc2c(F)c(Nc3ccc(Br)cc3Cl)c(C(=O)NOCCO)cc21` [AZD6244 (Selumetinib)] returned a cell viability of 0.914 ± 0.066.

Turning to `O=c1cc(N2CCOCC2)oc2c(-c3ccccc3)cccc12`, the cell viability is 1.11 ± 0.021.

For the molecule `O=C(O)c1ccc(Nc2ncc3c(n2)-c2ccc(Cl)cc2C(c2c(F)cccc2F)=NC3)cc1`, the cell viability was determined as 0.982 ± 0.0042.

`Nc1ccc(-c2ccc3ncc4ccc(=O)n(-c5cccc(C(F)(F)F)c5)c4c3c2)cn1` [Torin 2]: the cell viability was 0.681 ± 0.085.

Consider `CCn1nnc2c(N3CCOCC3)nc(-c3ccc(NC(=O)Nc4ccc(C(=O)N5CCN(C)CC5)cc4)cc3)nc21`, for which the cell viability came to 0.683 ± 0.11.

For `N#C/C(=C\c1ccc(O)c(O)c1)C(=O)NCc1ccccc1`, the cell viability was determined as 1.08 ± 0.028.

Consider `COc1cc2ncnc(Nc3cccc(Br)c3)c2cc1OC`, for which the cell viability was 1.06 ± 0.086.

The subject of another assay is SW480. The assay is described as above. The note with it: 10 µM; treatment time 24 h; reporter: 7TFP. In short, it runs like this: as §1
The molecule `O=C(NOC[C@H](O)CO)c1ccc(F)c(F)c1Nc1ccc(I)cc1F` showed a cell viability of 1.11 ± 0.028.

Molecule `Cc1cnc(Nc2ccc(N3CCN(C)CC3)cc2)nc1Nc1cccc(S(=O)(=O)NC(C)(C)C)c1` had a cell viability of 0.702 ± 0.18.

Turning to `N#CCNC(=O)c1ccc(-c2ccnc(Nc3ccc(N4CCOCC4)cc3)n2)cc1`, the cell viability turned out to be 1.09 ± 0.035.

For `COc1ccc2c(OCc3nnc4ccc(-c5ccccc5)nn34)ccnc2c1`, the cell viability turned out to be 0.909 ± 0.028.

`Oc1cc(O)cc(/C=C/c2ccc(O)c(O)c2)c1` [Piceatannol] displayed a cell viability of 0.863 ± 0.0085.

As to `CN1CC[C@H](c2c(O)cc(O)c3c(=O)cc(-c4ccccc4Cl)oc23)[C@H](O)C1` [Flavopiridol hydrochloride], the cell viability was found to be 1.36 ± 0.11.

`CO[C@H]1C[C@@H]2CC[C@@H](C)[C@@](O)(O2)C(=O)C(=O)N2CCCC[C@H]2C(=O)O[C@H]([C@H](C)C[C@@H]2CC[C@@H](O)[C@H](OC)C2)CC(=O)[C@H](C)/C=C(\C)[C@@H](O)[C@@H](OC)C(=O)[C@H](C)C[C@H](C)/C=C/C=C/C=C/1C` [Rapamycin (Sirolimus)] showed a cell viability of 1.24 ± 0.014.

For `CC(=O)Nc1nc(C)c(-c2ccc(Cl)c(S(=O)(=O)NCCO)c2)s1`, the cell viability was 1.1.

For `O=C1NC(=O)[C@@H](c2cn3c4c(cccc24)CCC3)[C@@H]1c1c[nH]c2ccccc12` [ARQ 197 (Tivantinib)], the cell viability turned out to be 1.07 ± 0.014.

The molecule `CCC(=O)N1CCN(c2ccc(-n3c(=O)ccc4cnc5ccc(-c6cnc7ccccc7c6)cc5c43)cc2C(F)(F)F)CC1` [Torin 1] registered a cell viability of 1.17 ± 0.11.

Turning to `O=C1NC(=O)/C(=C\c2ccc3nccnc3c2)S1`, the cell viability was 0.854 ± 0.055.

As for `O=C1NC(=O)C(c2ccccc2[N+](=O)[O-])=C1Nc1ccc(O)c(Cl)c1`, the cell viability came out at 0.859 ± 0.072.

Take `CCn1c(-c2nonc2N)nc2c(C#CC(C)(C)O)ncc(OC[C@H]3CCCNC3)c21`: the cell viability is 1.04 ± 0.05.

`O=C1NCCc2[nH]c(-c3ccncc3)cc21`: the cell viability worked out at 1.24 ± 0.11.

Take `Cc1ccc(NC(=O)c2ccc(CN3CCN(C)CC3)cc2)cc1Nc1nccc(-c2cccnc2)n1` [Imatinib Mesylate]: the cell viability was 0.984 ± 0.066.

The molecule `Cc1[nH]c(/C=C2\C(=O)Nc3ccccc32)c(C)c1CCC(=O)O` came in with a cell viability of 0.96 ± 0.044.

With `CC(=O)Nc1cccc(-n2c(=O)n(C3CC3)c(=O)c3c(Nc4ccc(I)cc4F)n(C)c(=O)c(C)c32)c1`, the cell viability came out at 1.19 ± 0.042.

The molecule `COc1cc2c(Oc3ccc(NC(=O)C4(C(=O)Nc5ccc(F)cc5)CC4)cc3F)ccnc2cc1OCCCN1CCOCC1` gave a cell viability of 1.03 ± 0.13.

Turning to `O=C(NC1CCNCC1)c1n[nH]cc1NC(=O)c1c(Cl)cccc1Cl`, the cell viability worked out at 1.31 ± 0.17.

The molecule `C#Cc1cccc(Nc2ncnc3cc(OCCOC)c(OCCO)cc23)c1` [OSI-420 (Desmethyl Erlotinib)] displayed a cell viability of 0.987 ± 0.047.

Molecule `CN(C)CCOc1ccc(-c2nc(-c3ccncc3)c(-c3ccc4c(c3)CC/C4=N\O)[nH]2)cc1` showed a cell viability of 1.11 ± 0.071.

Turning to `NC(=O)Nc1sc(-c2ccc(F)cc2)cc1C(N)=O`, the cell viability was determined as 1.1 ± 0.014.

As for `COc1cc2c(Oc3ccc4[nH]c(C)cc4c3F)ncnc2cc1OCCCN1CCCC1` [Cediranib (AZD2171)], the cell viability came out at 0.893 ± 0.067.

In turn, `C=CC(=O)Nc1cccc(Sc2nc(Nc3ccc(N4CCN(C)CC4)cc3)ncc2Cl)c1` showed a cell viability of 1.195 ± 0.0071.

`COc1cc(Nc2ncc(F)c(Nc3ccc4c(n3)NC(=O)C(C)(C)O4)n2)cc(OC)c1OC` [R406(free base)] registered a cell viability of 0.968 ± 0.037.

`O=C(Nc1cc(C(F)(F)F)cc(C(F)(F)F)c1)c1cc(Cl)ccc1O` displayed a cell viability of 0.477 ± 0.03.

Molecule `Cc1cc(C(=O)NOCCO)c(Nc2ccc(I)cc2F)n(C)c1=O` returned a cell viability of 1.105 ± 0.0071.

As for `O=C(NC[C@H](O)CO)c1ccncc1Nc1ccc(I)cc1F`, the cell viability stood at 1.14 ± 0.028.

Molecule `CNC(=O)c1ccccc1Nc1nc(Nc2ccc(N3CCOCC3)cc2OC)ncc1Cl` came in with a cell viability of 1.02 ± 0.073.

With `CC(C)(C)c1cnc(CSc2cnc(NC(=O)C3CCNCC3)s2)o1`, the cell viability is 1.3 ± 0.099.

Turning to `COc1ccc(S(=O)(=O)N(C(C)=O)c2ccccc2/C=C/c2cc[n+]([O-])cc2)cc1`, the cell viability amounted to 1.14 ± 0.085.

`Cn1cc(C2=C(c3ccc(Cl)cc3Cl)C(=O)NC2=O)c2ccccc21` displayed a cell viability of 0.993 ± 0.067.

Consider `Cn1cnc2c(F)c(Nc3ccc(Br)cc3Cl)c(C(=O)NOCCO)cc21` [AZD6244 (Selumetinib)], for which the cell viability was 1.125 ± 0.0071.

`O=c1cc(N2CCOCC2)oc2c(-c3ccccc3)cccc12` yielded a cell viability of 0.963 ± 0.033.

`O=C(O)c1ccc(Nc2ncc3c(n2)-c2ccc(Cl)cc2C(c2c(F)cccc2F)=NC3)cc1` yielded a cell viability of 1.01 ± 0.055.

The molecule `Nc1ccc(-c2ccc3ncc4ccc(=O)n(-c5cccc(C(F)(F)F)c5)c4c3c2)cn1` [Torin 2] yielded a cell viability of 1.11 ± 0.064.

For the molecule `CCn1nnc2c(N3CCOCC3)nc(-c3ccc(NC(=O)Nc4ccc(C(=O)N5CCN(C)CC5)cc4)cc3)nc21`, the cell viability amounted to 1.14 ± 0.028.

Regarding `N#C/C(=C\c1ccc(O)c(O)c1)C(=O)NCc1ccccc1`, the cell viability stood at 0.94 ± 0.032.

With `COc1cc2ncnc(Nc3cccc(Br)c3)c2cc1OC`, the cell viability came out at 1.03 ± 0.071.

Values taken from the supplement of paper PMC6522484.
